Laboratory results: PubChem BioAssay (Tox21)
Inconclusive results are not listed. Activity calls are given as the source filed them. The call rests on the fitted dose curve; in most records, active means well fitted cell-killing curve with a large enough effect in the repeat runs; inconclusive means weak or mixed curves, or effect the other way; inactive means flat fitted curve, though single readings scatter.

Experiment: qHTS assay to identify small molecule antagonists of the estrogen receptor alpha (ER-alpha) signaling pathway using the BG1 cell line in the presence of 0.1 nM 17-beta-estradiol - cell viability counter screen (AID 1259241); further: nearly all actives have a fitted effect of over 40% in size
Conditions: VM7Luc4E2 (BG1) viability, CellTiter-Fluor protease, 22 h, 0.1 nM estradiol agonist added; series mostly up to 92.4 µM
From the text: National Center for Advancing Translational Sciences [NCATS]
NIH Chemical Genomics Center [NCGC]
U.S. Environmental Protection Agency [EPA]
National Institutes of Environmental Health Sciences [NIEHS]
National Toxicology Program [NTP]
U.S. Food and Drug Administration [FDA]
Estrogen receptor (ER), a member of the nuclear hormone receptor plays an important role in development, metabolic homeostasis and reproduction. Two subtypes of ER, ER-alpha and ER-beta, have similar expression patterns with some uniqueness in both types. Endocrine disrupting chemicals (EDCs) and their interactions with steroid hormone receptors like ER causes disruption of normal endocrine function. Therefore, it is important to understand the effect of environmental chemicals in ER signaling pathway. For identifying ER antagonists, VM7Luc4E2 cell line was used to screen against Tox21 compound libraries.
VM7Luc4E2 cell line (provided by Denison MS, University of California) endogenously express full-length ER-alpha and is stably transfected with a plasmid containing four estrogen responsive elements (ERE) upstream of a luciferase reporter gene. The current screening for identification of ER-alpha inhibitors against Tox21 compound libraries used lower concentration (0.1 nM) of 17beta-Estradiol as a stimulator. The cytotoxicity of the Tox21 compound libraries against VM7Luc4E2 cell line was tested by measuring live-cell protease activity using CellTiter-Fluor assay in the same wells.
Tox21 Assay Protocol Summary:
VM7Luc4E2 cells were cultured in phenol red free assay medium containing 10% charcoal stripped FBS for 5 days prior to the assay. The cells were dispensed at 4,000 cells/well in 4 uL of assay medium into white wall/solid-bottom 1536-well plates (Corning Life Sciences, Corning, NY) using a Multidrop Combi (ThermoFisher Scientific, Waltham, MA) dispenser. After the assay plates were incubated at 37C and 5% CO2 for 24 hr, 23 nL of compounds dissolved in DMSO, positive controls or DMSO only was transferred to the assay plates by a Pintool station (Kalypsys, San Diego, CA). The transfer of compounds was followed by the addition of 1 uL of 0.1 nM (final concentration) agonist (17beta-Estradiol)/assay medium using a Flying Reagent Dispenser (FRD, Aurora Discovery, San Diego, CA). The plates were incubated at 37C and 5% CO2 for 22 hr. For cytotoxicity assay, 1 uL of CellTiter-Fluor reagent (Promega Corporation, Madison, WI) was added to each well using the FRD and after 30 min incubation at 37C and 5% CO2, The fluorescence intensity was measured using ViewLux plate reader (PerkinElmer, Shelton, CT).

| Structure (SMILES) | outcome |
| --- | --- |
| O=P1(NCCCl)OCCCN1CCCl (stereo not given) | inactive |
| CNC(=O)O/N=C(\SC)C(=O)N(C)C | inactive |
| CNc1cnn(-c2cccc(C(F)(F)F)c2)c(=O)c1Cl | inactive |
| OC[C@@H](O)[C@H]1O[C@@H]2O[C@H](C(Cl)(Cl)Cl)O[C@@H]2[C@H]1O | inactive |
| O=[N+]([O-])c1ccc(Cl)cc1 | inactive |
| N#CN=C(N)N | inactive |
| CC(=O)/C=C/c1ccccc1 | inactive |
| C/C=C/c1ccc2c(c1)OCO2 | inactive |
| Cl[C@H]1OCCO[C@@H]1Cl | inactive |
| CC(C)CCCCCCOC(=O)c1ccccc1C(=O)OCCCCCCC(C)C | inactive |
| COc1cc(-c2ccc(N)c(OC)c2)ccc1N | inactive |
| CN(C)C(=O)Nc1cccc(C(F)(F)F)c1 | inactive |
| CCCCC(CC)C(=O)Cl (stereo not given) | inactive |
| C=CC(=O)OCC(CC)CCCC (stereo not given) | inactive |
| O=S(=O)(O)OOS(=O)(=O)O | inactive |
| CCOC(=O)CC(SP(=O)(OC)OC)C(=O)OCC (stereo not given) | inactive |
| N#Cc1cccc(C#N)c1 | inactive |
| Cc1cccc(C)c1NC(=O)CN1CCCC1=O | inactive |
| CCOc1ccc(N)cc1 | inactive |
| COC(C)(C)CCCC(C)C/C=C/C(C)=C/C(=O)OC(C)C (stereo not given) | inactive |

| Structure (SMILES) | outcome |
| --- | --- |
| c1ccc2c(c1)CCCC2 | inactive |
| C=CC#N | inactive |
| CCNc1nc(Cl)nc(NC(C)C)n1 | inactive |
| Cc1ccc(N)cc1 | inactive |
| NNc1ccccc1 | inactive |
| OCc1ccco1 | inactive |
| C=CC(=O)OCCCCCC(C)C | inactive |
| COc1nc(NC(C)C)nc(NC(C)C)n1 | inactive |
| CN(C)CCC#N | inactive |
| O=C(O)Cc1ccccc1 | inactive |
| CN1C(=O)CCS(=O)(=O)C1c1ccc(Cl)cc1 (stereo not given) | inactive |
| FC(F)(F)c1ccc(Cl)cc1 | inactive |
| O=C(O)C(Br)Br | inactive |
| COP(=S)(OC)Oc1ccc(SC)c(C)c1 | inactive |
| COS(=O)(=O)OC | inactive |
| Nc1cc(Cl)cc(Cl)c1 | inactive |
| Clc1cnc(Oc2ccc(Oc3ncc(Cl)cc3Cl)cc2)c(Cl)c1 | inactive |
| Sc1ccccc1 | inactive |
| ClCCOCCCl | inactive |
| Cc1ccc(N=C=O)cc1N=C=O | inactive |
